Consider 88 compounds from PubChem BioAssay AID624151 (Broad Institute, 2012).

Among all 28,000 compounds or so, about 410 (1.5%) were called active. What follows is part of a selection rich in actives, with near analogues and random picks from the rest. Unmarked numbers belong to inactive results. Rule as the data show it: active = activation above about 52%; inconclusive = no clear call, values can overlap the other calls; inactive = below that.

The nature of this assay: mutant p53 pathway re-activators, primary screen, cell-based, SW480, luciferase, single point, HTS (AID 624151). To be noted: SW480 PUMA-promoter luciferase, p53 mutant reactivation; at 9.98 µM; stronger effect = higher value.
For the compound `Cc1ccc(S(=O)(=O)c2nc(-c3cccs3)oc2NCc2cccnc2)cc1`, the activation is -4.49%. The same measure for `COc1ccccc1-c1cnc2c(c1)C(=O)N([C@@H](C)CO)C[C@@H](C)[C@@H](CN(C)C(=O)c1cccnc1)O2`: 2.65%; for `Cc1ccc2nc(-c3ccc(Cl)c(NC(=O)COc4ccc(Br)cc4)c3)oc2c1`: 91.4% (active). As for `CCCNC(=O)N(C)C[C@H]1Oc2cc(C#CC(C)(C)O)ccc2S(=O)(=O)N([C@H](C)CO)C[C@@H]1C`, the figure is 14.1%. The same measure for `COc1cc([C@H](Cc2ccccc2)NC(C)=O)oc(=O)c1`: 12.8%; for `Cc1cc(=O)oc2cc(OC(C)C(=O)Nc3ccc(Cl)c(C(F)(F)F)c3)ccc12` (stereo not drawn): 0.711%. Take `CC(C)(C)c1ccc(OCC(=O)Nc2cccc(NC(=O)c3ccccc3)c2)cc1`: the activation is 39.6%. In the case of `COCCNC(=O)C[C@@H]1C[C@@H]2c3cc(NC(=O)Nc4ccc(C(F)(F)F)cc4)ccc3O[C@@H]2[C@@H](CO)O1`, the activation is 11.3%. As for `COc1cccc(C#Cc2cnc3c(c2)C(=O)N([C@@H](C)CO)C[C@H](C)[C@H](CN(C)CC2CC2)O3)c1`, the figure is 4.89%; as for `CCCNC(=O)C[C@H]1C[C@@H]2c3cc(NS(=O)(=O)c4cccc(OC)c4)ccc3O[C@@H]2[C@@H](CO)O1`, 9.83%; as for `Cc1cc2nc(-c3ccc(NC(=O)COc4ccccc4[N+](=O)[O-])cc3)oc2cc1C`, 68.1% (active).

As for `C[C@@H]1CN([C@H](C)CO)S(=O)(=O)c2ccc(-c3cncnc3)cc2O[C@H]1CN(C)C(=O)Cc1ccccc1`, the activation was -1.41%. Turning to `C[C@@H]1CN([C@@H](C)CO)S(=O)(=O)c2ccc(C#CCC3CCCC3)cc2O[C@H]1CN(C)Cc1ccc(C(=O)O)cc1`, the activation is -0.35%. As for `C[C@@H]1CN([C@H](C)CO)C(=O)c2cc(C#Cc3cccnc3)cnc2O[C@@H]1CN(C)Cc1ccc(F)cc1`, the figure is 5.15%; as for `CC(C(=O)Nc1nccs1)C1SC(=O)NC1=O` (stereo not drawn), 1.73%; as for `O=C(C[C@H]1C[C@@H]2c3cc(NC(=O)c4ccc5c(c4)OCO5)ccc3O[C@@H]2[C@@H](CO)O1)NCCN1CCCCC1`, 13.6%. The same measure for `CCc1ccccc1NC(=O)CSc1nnc(N)s1`: 10.1%; for `Cc1ccc([N+](=O)[O-])cc1NC(=O)CSC1=NCCS1`: -5.18%.

`COc1ccc(N(CC(=O)Nc2ccccc2F)S(C)(=O)=O)cc1`: the activation is -10.8%.

On to `O=C(CC(C(=O)O)N1CCNCC1)Nc1cccc(Cl)c1` (stereo not drawn), for which the activation is 13.8%. The same measure for `COc1ccc(NC(=O)C(=O)NCC(=O)Nc2cccc(C(F)(F)F)c2)cc1`: 3.32%; for `O=C1c2ccccc2C(=O)N1CCCn1c2ccccc2c2nc3ccc([N+](=O)[O-])cc3cc21`: 9.36%; for `C[C@@H]1CCCCO[C@@H](CN(C)S(=O)(=O)c2cn(C)cn2)[C@H](C)CN([C@H](C)CO)C(=O)c2cc(NC(=O)NC3CCCCC3)ccc2O1`: 17%. The same measure for `C[C@@H]1CN([C@H](C)CO)C(=O)c2cc(-c3cncnc3)cnc2O[C@@H]1CN(C)Cc1ccc(Oc2ccccc2)cc1`: 9.54%; for `O=C(CSc1nnc(-c2ccccc2F)n1-c1ccccc1)Nc1ccc(Br)cc1`: -2.35%. As for `CCCN(C)C[C@H]1Oc2ncc(C#CCOC)cc2C(=O)N([C@@H](C)CO)C[C@H]1C`, the activation was 6.77%. Regarding `CCCC#Cc1cnc2c(c1)C(=O)N([C@H](C)CO)C[C@H](C)[C@@H](CN(C)C(=O)c1cccnc1)O2`, the activation was 2.84%. Take `Cc1ccc(NC(=O)COc2ccccc2C)c([N+](=O)[O-])c1`: the activation is 109% (active).

As for `COc1ccccc1-c1cnc2c(c1)C(=O)N([C@H](C)CO)C[C@H](C)[C@@H](CN(C)CC1CCOCC1)O2`, the activation is 5.27%. For `O=C(CN(C1CCCCC1)S(=O)(=O)c1ccc(Cl)cc1)Nc1ccccc1C(F)(F)F`, the activation is 3.31%. As for `Cc1ccn2c(NC(=O)C(C)(C)Oc3ccc(Cl)cc3)c(-c3ccc(F)cc3)nc2c1`, the figure is -19%; as for `CS(=O)(=O)N(CC(=O)Nc1cc(C(F)(F)F)ccc1Cl)c1ccccc1Br`, -13.9%. The same measure for `O=C1c2ccccc2C(=O)N1CCCc1nc2ccccc2c(=O)n1-c1nc2ccccc2s1`: 102% (active); for `C[C@H]1CN([C@@H](C)CO)C(=O)c2cc(C#CCN(C)C)cnc2O[C@H]1CN(C)C(=O)Cc1ccccc1`: -0.24%.

As to `COc1ccc(NC(=O)Cn2cnc3sc(C)c(C)c3c2=O)cc1`, the activation was 4.48%. With `COc1ccc(NC(=O)N(C)C[C@H]2Oc3cc(-c4ccncc4)ccc3S(=O)(=O)N([C@H](C)CO)C[C@H]2C)cc1`, the activation was -12.4%. As for `COc1cccc(C#Cc2cnc3c(c2)C(=O)N([C@@H](C)CO)C[C@H](C)[C@@H](CN(C)C(C)=O)O3)c1`, the figure is 1.26%; as for `CC(C)c1cnc(NC(=O)Cc2ccccc2)s1`, 118% (active). The same measure for `O=C(CS(=O)(=O)Cc1ccccc1)Nc1cccnc1`: -13.2%; for `O=C(c1ccccc1Br)N1CCN(c2ccc([N+](=O)[O-])c(NCc3cccnc3)c2)CC1`: 1.31%; for `O=C(CSc1ncnc2sc3c(c12)CCCC3)Nc1ccc(F)c(Cl)c1`: 0.113%. As for `CC(=O)Oc1ccc(C(=O)N(C(=O)c2ccc(OC(C)=O)cc2)c2cc(C)ccn2)cc1`, the figure is 6.89%. In the case of `CCc1cc(C(=O)OC)c(NC(=S)Nc2ccc(OC)cc2[N+](=O)[O-])s1`, the activation was 62.7% (active). Consider `Cc1ccnc(NC(c2cccc([N+](=O)[O-])c2)c2ccc3ccc(C)nc3c2O)c1` (stereo not drawn), for which the activation is -13.9%. With `O=C(CS(=O)(=O)c1ccccc1)Nc1ccc2c(c1)OCCO2`, the activation was 61.6% (active). `C[C@H]1CN([C@@H](C)CO)C(=O)c2cc(/C=C/c3ccccc3)cnc2O[C@@H]1CN(C)C(=O)c1ccc(F)cc1`: the activation was 5.51%. As for `Cc1cc2oc(C(=O)Nc3sc4c(c3C(=O)NCc3ccco3)CCC4)c(C)c2cc1C`, the activation was -5.36%. `COC(=O)Cc1c(C)nc2nc(COc3ccccc3)[nH]n2c1=O`: the activation is 10.4%. The same measure for `Cc1ccnc(NCc2ccc(N(C)C)cc2)c1`: 45.6%; for `CC(Sc1ncn(-c2ccccc2)n1)C(=O)Nc1ccc(Cl)cc1` (stereo not drawn): 7.31%. As for `C[C@@H]1CN([C@H](C)CO)C(=O)c2cc(-c3ccc(C#N)cc3)cnc2O[C@@H]1CN(C)CC1CC1`, the figure is -0.916%; as for `O=C(CSc1nnc(-c2ccncc2)n1-c1ccccc1)Nc1ccc(Cl)c(Cl)c1`, 16.3%; as for `COCC#Cc1cnc2c(c1)C(=O)N([C@H](C)CO)C[C@H](C)[C@H](CN(C)C(=O)CCN1CCCCC1)O2`, 6.72%.

With `CC(NS(=O)(=O)c1ccc(F)cc1)C(=O)Nc1ccc(I)cc1` (stereo not drawn), the activation is -13.8%. The same measure for `COC(=O)c1cc(OC)c(OC)cc1NC(=O)COc1ccccc1Cl`: 10.4%; for `C[C@@H]1CN([C@@H](C)CO)S(=O)(=O)c2ccc(-c3cccc(C#N)c3)cc2O[C@@H]1CN(C)Cc1cccc(F)c1`: -25.7%; for `CCCN(C)C[C@@H]1Oc2cc(-c3cccc(C#N)c3)ccc2S(=O)(=O)N([C@@H](C)CO)C[C@@H]1C`: 2.45%. The same measure for `Cc1[nH]c2ccccc2c1C(=O)CSc1ccc2ccccc2n1`: -16.4%.

For `O=C(CSc1nnc2ccc3ccccc3n12)Nc1ccc2c(c1)OCCO2`, the activation is 64.7% (active). The same measure for `C[C@@H]1CN([C@H](C)CO)C(=O)c2c(c3ccccc3n2C)-c2ccccc2CO[C@@H]1CN(C)C(=O)Nc1ccccc1`: 10.9%; for `CCOC(=O)c1c(NC(=O)C(C)Oc2ccc3c(C)cc(=O)oc3c2)sc2c1CCC2` (stereo not drawn): 18.5%; for `C[C@@H]1CN([C@H](C)CO)C(=O)c2cc(C#CC3(O)CCCC3)cnc2O[C@H]1CN(C)C(=O)C1CCC1`: 15%. As for `CCCNC(=O)N(C)C[C@H]1Oc2ncc(-c3ccccc3F)cc2C(=O)N([C@@H](C)CO)C[C@H]1C`, the figure is 1.17%; as for `O=C(O)CCSc1nnc2c(n1)[nH]c1ccccc12`, -2.83%. As for `COc1ccc(NC(=O)CSc2nncc3ccccc23)c([N+](=O)[O-])c1`, the figure is 4.65%; as for `Cc1cc(C)c2oc(-c3cccc(NC(=O)COc4ccc(Br)cc4)c3C)nc2c1`, -29.6%. Consider `CC(C)(C)c1ccc(OCC(=O)NCc2ccccn2)c(Br)c1`, for which the activation was 94.5% (active).

Regarding `CN(c1ccc(C(=O)NCc2ccccn2)cc1)S(C)(=O)=O`, the activation is 5.75%. As for `C[C@@H]1CN([C@H](C)CO)S(=O)(=O)c2ccc(C#C[C@@H](C)O)cc2O[C@H]1CN(C)C(=O)CC1CC1`, the figure is 0.298%; as for `COc1cc(CO)cc(Cl)c1OCc1cccc([N+](=O)[O-])c1`, 0.353%; as for `C[C@@H]1CN([C@@H](C)CO)C(=O)c2cc(C#CC(C)(C)O)cnc2O[C@H]1CN(C)Cc1cccc(F)c1`, -7.7%.

Consider `CN(C)c1ccc(NC(=O)CSc2nc3c(c(C(F)(F)F)c2C#N)CCCCCC3)cc1`, for which the activation is -6.67%. In the case of `CCCC#Cc1cnc2c(c1)C(=O)N([C@H](C)CO)C[C@H](C)[C@H](CN(C)S(=O)(=O)c1cn(C)cn1)O2`, the activation is 5.56%.

As to `Cc1ccc(C(C)C)cc1OCC(O)Cn1cnc2ccccc21` (stereo not drawn), the activation was -15.4%. As for `O=C(Nc1ccc(-c2nc3ccccc3o2)c(O)c1)c1ncn[nH]1`, the figure is -35%; as for `Cc1cc(C)cc(OCC(=O)Nc2cccc(-c3nnc(-c4ccccc4)o3)c2)c1`, 90.4% (active). As to `CCCC#Cc1ccc2c(c1)O[C@@H](CN(C)CC1CC1)[C@@H](C)CN([C@H](C)CO)S2(=O)=O`, the activation is 1.22%.

Regarding `Cc1ccc(OCC(=O)Nc2cc(-c3nc4cc(C)c(C)cc4o3)ccc2C)cc1`, the activation was 39.9%. As for `COc1ccc(C(=O)CCC(=O)Nc2ccc(Br)cc2)cc1`, the figure is -1.31%; as for `Cn1nnc(NC(=O)COc2ccc(Cl)cc2Cl)n1`, 70.8% (active); as for `CCCN(Cc1cc2cccc(C)c2[nH]c1=O)S(C)(=O)=O`, -2.56%. The same measure for `COc1ccc(S(=O)(=O)N(C)CC(=O)Nc2ccc3c(c2)OCCO3)cc1OC`: -12.9%; for `Cc1ccc(S(=O)(=O)Nc2ccc3c(c2)C(=O)N([C@H](C)CO)C[C@@H](C)[C@H](CN(C)S(=O)(=O)c2ccc(C)cc2)OCCCC[C@@H](C)O3)cc1`: -37.2%; for `CCOc1csc2nc(C)cc(C)c12`: 7.54%. Regarding `CN(CC(=O)Nc1ccccc1C#N)S(=O)(=O)c1ccc2ccccc2c1`, the activation was 0.461%. As for `C/C=C/c1ccc2c(c1)O[C@H](CN(C)Cc1cccc(F)c1)[C@H](C)CN([C@H](C)CO)S2(=O)=O`, the figure is -12.7%. As for `COCC#Cc1ccc2c(c1)O[C@H](CN(C)Cc1ccc3c(c1)OCO3)[C@H](C)CN([C@H](C)CO)S2(=O)=O`, the figure is 12.5%.

In the case of `C[C@H]1CN([C@@H](C)CO)C(=O)c2cc(-c3ccc(C#N)cc3)cnc2O[C@@H]1CN(C)Cc1ccncc1`, the activation was -0.372%.
